# Test results taken from PubChem BioAssay (Tox21).
# Where “and” joins values, the source holds several entries; their conditions need not be identical. Equal entries are not always repeated. Records with an inconclusive call do not appear. Unmarked numbers belong to inactive results. Calls of active or inactive are those of the source. Calls come from the whole dose curve.
# Test: qHTS assay for small molecule disruptors of the mitochondrial membrane potential - cell viability (AID 720634); note: nearly all actives have a fitted effect of over 20% in size;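 for activity change, negative = cytotoxicity: human HepG2 liver cancer cells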
# Settings: HepG2 viability, ATP luminescence (CellTiter-Glo), 1 h; series mostly up to 83.2 µM; activity change, negative = cytotoxicity: at the top concentration
# Text: U.S. Tox21 Program National Center for Advancing Translational Sciences [NCATS] NIH Chemical Genomics Center [NCGC] U.S. Environmental Protection Agency [EPA] National Institutes of Environmental Health Sciences [NIEHS] National Toxicology Program [NTP] U.S. Food and Drug Administration [FDA] Tox21 Assay Overview: Mitochondrial membrane potential (MMP), one of the parameters for mitochondrial function, is generated by mitochondrial electron transport chain that creates an electrochemical gradient by a series of redox reactions. This gradient drives the synthesis of ATP, a crucial molecule for various cellular processes. Measuring MMP in living cells is commonly used to assess the effect of chemicals on mitochondrial function; decreases in MMP can be detected using lipophilic cationic fluorescent dyes. […] The dye accumulates in the mitochondria of healthy cells as aggregates, with red fluorescence. The mitochondrial potential decreases and the dye could not accumulate in the mitochondria and remains in the cytoplasm in monomers, with green fluorescence. In addition to the mitochondrial potential assay, these cells were also used to test the cytotoxicity by determining the cell viability in the culture based on the quantitation of ATP present. The cytotoxicity was measured in the same assay well of MMP assay.
# Tox21 Assay Protocol Summary: 2,000 HepG2 cells in 5 uL/well were dispensed into black, clear-bottom 1536-well plates using a Multidrop Combi (Thermo Scientific) dispenser. The assay plates were incubated for an overnight at 37 C to allow cells to attach to the wells, followed by the transfer of 23 nL compound or DMSO vehicle by a pin tool (Kalypsys). The plates were incubated for 1 hr at 37 C and 5% CO2, followed by the addition of 5 uL of 2X m-MPI dye into each well using Flying Reagent Dispenser (Aurora Discovery) and then CellTiter-Glo reagent was added at 4 uL/well and incubated 30 min at room temperature. Then luminescence intensity was quantified on a ViewLux CCD-based plate reader.
# % is set by controls: 0 for no effect and ±100 for the full control effect; potency is the fitted concentration of half-maximal effect.
Structure (SMILES),"activity change, negative = cytotoxicity",Potency
CCCCC#N,-9%,–
N#CC(C#N)=Cc1ccc(O)c(O)c1,-17%,–
CC(C)CCCCCCCOC(=O)c1ccccc1C(=O)OCCCCCCCC(C)C,3.87%,–
O=C(O)c1cc(I)cc(I)c1I,6.47% [at 95.3 µM],–
CCC(C)Cl (stereo not given),5.13%,–
Cc1ccc(N)c(C)c1,–,inactive
ClCc1ccccc1Cl,6.11% [at 95.3 µM],–
CC(Cl)C(=O)O (stereo not given),-2.11% [at 95.3 µM],–
CCC1CCC(=O)O1 (stereo not given),6.4% [at 95.3 µM],–
N#CC(C#N)=C(C#N)C#N,-10.5% [at 95.3 µM],–
COP(=O)(OC)OC(Br)C(Cl)(Cl)Br (stereo not given),–,inactive
CCOc1cccc(C2(N3CCN(c4ccccc4)CC3)CCC(C)CC2)c1 (stereo not given),13.7%,–
C[N+]1(CCF)[C@@H]2CC[C@H]1CC(OC(=O)C(O)(c1ccccc1)c1ccccc1)C2 (stereo not given in full),-4.55%,–
OCCSSCCO,9.76%,–
CCCCNC(=O)OCC#CI,–,8.59 µM (active) and 27.3 µM (active)
C=CCSSCC=C,9.03%,–
C=CCc1ccc(OC(=O)Cc2ccccc2)c(OC)c1,6.27%,–
Cc1ccc2c(C)cccc2c1,8.36%,–
CC(Oc1cc(Cl)c(Cl)cc1Cl)C(=O)O (stereo not given),12.4%,–
CCCC1CCCCN1 (stereo not given),-2.66%,–

Structure (SMILES),"activity change, negative = cytotoxicity",Potency
C1CCNCC1,-5.58% [at 95.3 µM],–
CCC(C)(C)O,-5.94%,–
N#CC1(N=NC2(C#N)CCCCC2)CCCCC1,-12.4%,–
O=C(O)C(O)C(O)C(=O)O (stereo not given),14.4%,–
CCC1(C2=NCCN2)Cc2ccccc2O1 (stereo not given),8.81%,–
COC1CC(=C(c2cccs2)c2cccs2)C[N+](C)(C)C1 (stereo not given),-6.66%,–
CCCCC1C(=O)NC(=O)N(C2CCCCC2)C1=O (stereo not given),13.4%,–
CN1C[C@H](C(=O)N[C@]2(C)O[C@@]3(O)[C@@H]4CCCN4C(=O)[C@H](Cc4ccccc4)N3C2=O)C=C2c3cccc4[nH]cc(c34)C[C@H]21,–,inactive
CC(C)(C)NCC(O)c1cc(Cl)c(N)c(C(F)(F)F)c1 (stereo not given),1.5%,–
CC(=O)NNc1ccccc1,2.82%,–
Cc1nnc(-c2ccccc2)c(=O)n1N,5.18%,–
Cc1cccc(C)c1NC1=NCCCS1,-7.19%,–
O=S(=O)(c1ccccc1)c1ccccc1,-5.47%,–
C=C(C)C(=O)OCCCCOC(=O)C(=C)C,-14.8%,–
CCC[N+](CCC)(CCC)CCC,11.9%,–
CC(Oc1cccc(Cl)c1)C(=O)O (stereo not given),36.1%,–
O=CC=O,–,inactive
Cc1nc2ccccc2c(=O)n1-c1ccccc1Cl,-4.3%,–
CON(C)C(=O)Nc1ccc(Cl)cc1,8.72%,–
CC(=O)OC(c1ccccc1)C(Cl)(Cl)Cl (stereo not given),23%,–
